The results in this text go back to PubChem BioAssay (NCATS).

Several values for one entry are separate records, joined by “and”; a condition that tells them apart may be missing. Identical values can stand only once. Records with an inconclusive call do not appear.

A short description of this test: qHTS Assay for Lipid Storage Modulators (AID 1519). The settings on record: Drosophila S3 cells, BODIPY lipid droplet/cell ratio, laser cytometry; measured here: lipid channel max response; cells loaded with oleic acid. The method, boiled down:
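Cells seeded at 5,000 per well were treated with compounds over a concentration series and loaded with oleic acid (400 uM, as added). Lipid droplet fluorescence (488 nm excitation, 500-530 nm channel) was read by laser-scanning cytometry and normalized to 20 uM Triacsin C.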
In general terms: Quantitative high-throughput screening tests each substance at several concentrations.
As to `CC(C)(C)C(=O)C(Oc1ccc(Cl)cc1)n1cncn1` (configuration not stated), the max response amounted to 16.7%.

For the compound `CCN1C[C@@]2(COC(=O)c3ccccc3N3C(=O)CC(C)C3=O)CC[C@H](OC)[C@]34C5C[C@@H]6[C@@H](OC)C[C@@](O)(C5[C@H]6OC)[C@@](O)(C13)[C@@H](OC)C24` (some centres not stated), the max response was determined as 19.9%.

On to `CC(C)N1C(=O)c2ccccc2NS1(=O)=O`, for which the max response came out at 17.2%.

Regarding `C=C[C@H]1CN2CCC1C[C@@H]2C(O)c1ccnc2ccccc12` (some centres not stated), the max response stood at 27.5%.

As for `O=C(O)COc1cc(Cl)c(Cl)cc1Cl`, the max response worked out at 18.6%.

As to `O=C1CC2OCC=C3CN4CC[C@]56c7ccccc7N1[C@H]5[C@H]2C3C[C@H]46` (some centres not stated), the max response amounted to 20.7%.

On to `COC1CC(OC2CC[C@@]3(C=O)C4CC[C@]5(C)C(C6=CC(=O)OC6)CC[C@@]5(O)C4CC[C@]3(O)C2)OC(C)C1O` (some centres not stated), for which the max response is 20.5%.

`C[C@]12CCC(=O)C=C1CCc1ccc(O)cc12`: the max response is -4.41%.

Regarding `CC1OC(O[C@@H]2C(O)CC(O[C@@H]3C(O)C[C@@H](OC4CC[C@]5(C)[C@H](CC[C@H]6[C@@H]5CC[C@]5(C)C(C7=CC(=O)OC7)C(O)C[C@@]65O)C4)OC3C)OC2C)CC(O)C1O` (some centres not stated), the max response came out at 20.2%.

Turning to `CC1(C)C(O)CC(O)[C@]2(C)C1CC(=O)[C@]1(C)C2CC[C@@]2(C)C(c3ccoc3)OC(=O)C3OC321` (some centres not stated), the max response amounted to 11.8%.

As for `CCC(=O)Nc1ccc(Cl)c(Cl)c1`, the max response was 21.3%.

For the compound `CNC(=O)CSP(=S)(OC)OC`, the max response stood at 8.94%.

With `C[C@@]12CCC(Cl)C[C@H]1CCC1C2CC[C@]2(C)C(=O)CCC12` (some centres not stated), the max response is 21.6%.

On to `N#Cc1c(Cl)cccc1Cl`, for which the max response was 14.3%.

Take `C[C@]1(C(=O)O)CCC[C@]2(C)c3cc(O)ccc3CC[C@@H]12`: the max response was -24.8%.

Regarding `CC(C)(C)[C@]1(O)C[C@@H]2OC(=O)C[C@@]23C(=O)O[C@@H]2OC(=O)[C@H](O)[C@]213`, the max response was 8.55%.

With `COc1nc(NC(C)C)nc(NC(C)C)n1`, the max response is -2.96%.

As for `COC1=CC23CCCN2CCc2cc4c(cc2C3C1O)OCO4` (configuration not stated), the max response turned out to be 52.2%.

For the compound `CCc1cccc(C)c1N(C(=O)CCl)C(C)COC` (configuration not stated), the max response came out at 4.99%.

On to `CNC(=O)Oc1ccccc1OC(C)C`, for which the max response was 18.3%.

Consider `COc1cc(C2c3cc4c(cc3C(O)[C@H]3COC(=O)C23)OCO4)cc(OC)c1OC` (some centres not stated), for which the max response is 2.15% and 29.3%.

As to `CC1CC[C@@]2(NC1)O[C@@H]1C[C@H]3C4CC=C5C[C@@H](O)CC[C@]5(C)C4CC[C@]3(C)[C@H]1[C@@H]2C` (some centres not stated), the max response is 6.71%.
